Rows were chosen to be rich in hits. Some 5% of all compounds tested hit in one or more screens of this group.
SENP8 block-1: inhibitors of human SENP8 protease; Q96LD8; recombinant SENP8, Nedd8 substrate fluorescence; inhibition, % at 20 µM; actives 0.64% (n = 360,000); AID 602440; in the data active = inhibition mostly above about 40%, no sharp cut-off; inactive = mostly below about 27%
SENP6 block: SENP6 protease inhibition. Q9GZR1. Recombinant SENP6 catalytic domain, aminoluciferin luminescence. inhibition, % at 10 µM. actives 1.8% (n = 330,000);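 active = inhibition above about 50% at the single tested dose, limit read from the data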;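 also: plate controls were DMSO wells with enzyme for no effect and DMSO wells lacking enzyme for full effect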
SENP7 inh: inhibitors of human SENP7 protease. inhibition, % at 5 µM. AID 434973. Q9BQF6. recombinant SENP7, Z-RLRGG-aminoluciferin luminescence, 40 min. actives 1.5% (n = 330,000);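 active = inhibition above about 50% at the single test dose, limit read from the data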;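 also: plate controls were DMSO with enzyme for no effect and no enzyme buffer wells for full effect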
Target sequence (Q9BQF6 706-1050 limits assumed): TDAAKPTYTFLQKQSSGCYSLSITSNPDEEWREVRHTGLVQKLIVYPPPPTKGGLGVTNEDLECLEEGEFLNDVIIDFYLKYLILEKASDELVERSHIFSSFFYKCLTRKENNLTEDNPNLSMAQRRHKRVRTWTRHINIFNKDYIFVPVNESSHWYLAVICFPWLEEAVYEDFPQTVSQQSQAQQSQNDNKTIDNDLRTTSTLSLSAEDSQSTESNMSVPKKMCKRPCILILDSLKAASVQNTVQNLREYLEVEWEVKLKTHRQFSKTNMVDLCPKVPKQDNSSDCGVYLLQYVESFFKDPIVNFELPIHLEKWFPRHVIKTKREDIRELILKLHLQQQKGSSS
AHR act: activators of human aryl hydrocarbon receptor | P35869 | AHR-responsive luciferase reporter cells, luminescence | activation, % at 5 µM | actives 2.5% (n = 320,000); in the data active = activation above about 47%;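 also: 0% = vehicle wells and 100% = reference agonist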
SENP8 block-2: inhibitors of human SENP8 protease; Q96LD8; purified SENP8, Z-RLRGG-aminoluciferin cleavage, luminescence; inhibition, % at 10 µM; actives 1.2% (n = 330,000); in the data active = inhibition above about 50%
EBI2 block: EBI2 (human) antagonism | inhibition, % at 5 µM | P32249 | actives 0.81% (n = 360,000) | EBI2 beta-arrestin recruitment, luminescence, 7a,25-OHC stimulated; in the data active = inhibition above about 38%;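 also: enzyme fragment complementation signal reports receptor beta-arrestin coupling in cells; 0% = agonist plus DMSO wells and 100% = wells without agonist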
SENP8 confirm: human SENP8 inhibition, confirmed; shares compounds with SENP7 inh; Recombinant SENP8, Z-RLRGG-aminoluciferin luminescence, 60 min; inhibition, % at 12.5 µM; actives 40% (n = 6,200); AID 488912;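 active = mean inhibition across replicates above about 50%, limit read from the data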
SENP6 conf: human SENP6 inhibition, confirmed | inhibition, % at 12.5 µM | shares compounds with SENP7 inh | AID 488915 | recombinant SENP6, Z-RLRGG-aminoluciferin luminescence | actives 58% (n = 6,200)
SENP7 confirm: human SENP7 inhibition, confirmed | inhibition, % at 12.5 µM | AID 488917 | recombinant SENP7, Z-RLRGG-aminoluciferin luminescence, 40 min | actives 69% (n = 6,200) | shares compounds with SENP7 inh
Casp3 select: caspase-3 inhibition (SENP selectivity assay); shares compounds with SENP7 inh; purified caspase-3, Z-DEVD-aminoluciferin luminescence, 60 min; inhibition, % at 12.5 µM; actives 60% (n = 6,200); AID 488918;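 active = mean inhibition above about 50%, limit read from the data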;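 also: plate controls were enzyme with DMSO for no effect and wells without caspase-3 for full effect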
Target sequence (P42574 28-227 limits assumed): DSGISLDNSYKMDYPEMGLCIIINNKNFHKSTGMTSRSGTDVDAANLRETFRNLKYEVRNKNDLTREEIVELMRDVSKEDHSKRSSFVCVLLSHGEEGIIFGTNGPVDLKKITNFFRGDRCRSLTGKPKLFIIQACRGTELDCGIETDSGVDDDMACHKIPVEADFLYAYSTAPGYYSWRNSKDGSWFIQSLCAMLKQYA
SENP luc ctr: luminescence interference (SENP counter-screen); shares compounds with SENP7 inh; Pre-incubated SENP8/Z-RLRGG-aminoluciferin, luciferase luminescence interference; inhibition, % at 12.5 µM; actives 39% (n = 6,200); AID 488919;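 active = mean inhibition above about 50% when retested at one dose, limit read from the data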;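 also: plate controls were DMSO wells with completed reaction for no effect and substrate without enzyme for full effect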
The depositor's hits bear a star; · = no result given.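 The calls were made as follows, unless noted: active = mean inhibition above about 50% in the one-dose retest (limit read from the data); inactive = the rest.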

SMILES	SENP8 block-1	SENP6 block	SENP7 inh	AHR act	SENP8 block-2	EBI2 block	SENP8 confirm	SENP6 conf	SENP7 confirm	Casp3 select	SENP luc ctr
O=C(O)c1ccc(-n2cc(C(=O)c3ccccc3O)cn2)cc1	12.4	84.2*	78.0*	8.6	77.9*	-10.0	80.9*	78.6*	93.2*	91.3*	85.0*
COc1cccc2cc(-c3cn4ccc(C)cc4n3)c(=O)oc12	-68.8	46.0	50.0*	6.2	22.7	-4.3	-0.5	4.2	12.8	11.5	3.8
COc1ccc2[nH]c3c(c2c1)CCN1C(=O)C(CC(=O)NCCc2ccccn2)C[C@H](C(=O)N2CCCCC2)[C@@]31C (some centres not stated)	-10.0	·	0.8	·	·	-12.6	·	·	·	·	·
CCc1ccc(-c2csc(NC(=O)C3=COCCO3)n2)cc1	-7.8	60.1*	29.6	6.0	36.4	9.5	36.6	32.4	72.8*	16.3	7.2
CC(Sc1nc2ncc(Cl)cc2[nH]1)C(=O)Nc1ccc(C(N)=O)cc1 (configuration not stated)	0.5	3.4	1.8	4.1	9.7	-4.8	·	·	·	·	·
O=C(Nc1ccc(S(=O)(=O)NCc2ccccc2)cc1)c1ccc(Br)o1	23.8	3.2	-4.9	8.6	-3.4	-8.8	·	·	·	·	·
Cc1ccccc1-c1noc(-c2ccc(O)cc2)n1	17.0	98.2*	101.1*	59.1*	98.8*	5.6	98.9*	99.5*	102.4*	98.2*	97.3*
CCOC(=O)c1sc(/N=C/c2ccc(O)cc2O)cc1C	-32.8	95.8*	9.2	11.0	94.2*	-9.1	78.2*	97.5*	101.1*	82.8*	43.6
Cc1ccc(-c2cc(C(=O)N3CCCC3)no2)cc1	6.4	67.8*	6.7	-4.9	62.1*	-8.9	-18.3	24.4	86.1*	63.2*	2.7
Cc1ccc(NC(=O)O/N=C/c2c(C)nn(C(C)(C)C)c2C)cc1Cl	13.3	52.4*	51.6*	-8.4	47.4	8.7	10.1	46.2	41.5	1.0	-2.8
Cc1cccc(C)c1-n1nnnc1C(c1ccnc2ccccc12)N1CCN(C(=O)OC(C)(C)C)CC1 (configuration not stated)	23.6	·	·	·	·	3.7	·	·	·	·	·
O=C(c1ccc2c(=O)n(Cc3ccccc3Cl)c(=S)[nH]c2c1)N1CCOCC1	-0.2	17.3	-13.0	-0.5	-6.4	-2.9	·	·	·	·	·
CC(C)(C)OC(=O)N1CCc2onc(-c3ccc(-n4cc(C5=CCCCC5)nn4)cc3)c2C1=O	15.3	·	·	·	·	16.6	·	·	·	·	·
c1ccc(COc2ccc3nocc3c2)cc1	-27.5	93.0*	89.7*	-3.2	89.7*	-23.2	85.5*	89.5*	100.2*	91.1*	83.6*
CC(=O)c1c(CC(=O)O)[nH]n(-c2nc3ccccc3s2)c1=O	-6.0	84.1*	88.3*	7.7	86.6*	-4.5	86.5*	83.1*	96.8*	95.4*	83.0*
CC(CCC(=O)NN)C1CCC2C3CCC4CC(O)CCC4(C)C3CCC12C (configuration not stated)	7.8	·	·	·	·	13.9	·	·	·	·	·
CSc1cccc(NS(=O)(=O)c2cc(Br)cnc2N)c1	8.2	6.0	-10.5	-0.8	-1.6	-4.3	·	·	·	·	·
CCN(CC)C(=O)COc1ccc(-c2nnc(Nc3ccc(OC)c(C(=O)NC)c3)c3ccccc23)cc1	-178.6	-2.6	-0.8	4.7	-6.4	-2.8	·	·	·	·	·
CC(OC(=O)CCN=C1NS(=O)(=O)c2ccccc21)C(=O)NCc1ccccc1 (configuration not stated)	-2.1	2.7	-9.5	1.5	6.0	3.6	·	·	·	·	·
CC(C)(C)c1csc(N/N=C/c2cccnc2)n1	-12.2	-1.4	10.5	28.2	-2.4	5.6	·	·	·	·	·
CN(Cc1cccc(F)c1)C(=O)c1ccc(S(=O)(=O)N2CCCCCC2)cc1	12.1	0.0	-7.9	-1.7	-14.5	-11.7	·	·	·	·	·
O=C(/C=C/Nc1ccccc1Br)c1ccccn1	-31.3	96.9*	100.0*	8.7	95.8*	4.6	2.4	99.6*	103.2*	96.9*	89.3*
O=C(N/N=C/c1c[nH]c2ccccc12)c1ccccc1	-46.0	-16.3	1.8	17.1	-18.2	-5.6	·	·	·	·	·
CCOCC(=O)Nc1nc2ccc(C)cc2s1	9.2	49.0	59.6*	-3.7	42.0	5.5	30.5	31.2	75.4*	71.7*	54.7*
COc1ccc2oc(C(=O)Nc3cccc(S(=O)(=O)N4CCOCC4)c3)c(C)c2c1	-88.3	-25.9	9.9	·	-9.1	27.8	·	·	·	·	·
SMILES	SENP8 block-1	SENP6 block	SENP7 inh	AHR act	SENP8 block-2	EBI2 block	SENP8 confirm	SENP6 conf	SENP7 confirm	Casp3 select	SENP luc ctr
CCCc1[nH]n(-c2nc3ccccc3s2)c(=O)c1C=NCCN1CCOCC1	23.4	50.8*	36.0	10.3	34.2	-10.4	55.6*	39.6	51.5*	60.5*	54.8*
Cc1cc2ncn(/N=C/c3ccc([N+](=O)[O-])s3)c2cc1C	32.6	·	·	11.6	·	5.0	·	·	·	·	·
O=C(Nc1ccc2ccccc2c1)C(=O)C1C(=O)Nc2ccccc21 (configuration not stated)	·	92.2*	77.5*	24.2	84.0*	·	73.1*	73.8*	88.7*	76.7*	8.0
CC(C)N(CCCNC(=O)Cn1c(=O)c2cccn2c2ccc(F)cc21)Cc1ccccc1	-6.0	-14.3	61.5*	2.7	-1.4	-7.3	9.8	7.2	-5.3	0.3	-1.5
Cc1cccc(/C(N)=N/OC(=O)c2ccc(F)cc2)c1	10.6	98.2*	98.8*	0.0	96.0*	11.0	97.6*	98.1*	101.6*	97.9*	88.7*
N#CCOc1ccccc1CNC[C@H]1O[C@@H](n2cnc3c(=O)[nH]c(N)nc32)[C@H](O)[C@@H]1O	9.0	·	·	·	·	-7.1	·	·	·	·	·
O=S(=O)(c1cccc(C(F)(F)F)c1)N1CCN(CC(O)COCc2ccccc2)CC1 (configuration not stated)	1.2	-10.7	8.7	-0.6	-4.1	14.1	·	·	·	·	·
C(=NN=C1c2ccccc2-c2ccccc21)c1ccc2c(c1)OCO2	32.8	·	·	·	·	15.3	·	·	·	·	·
COc1ccc(/C=N\Nc2ccccn2)c(OC)c1	-24.8	55.0*	42.9	·	53.9*	10.2	7.4	61.7*	87.1*	62.5*	1.7
O=C1/C(=C/Nc2cccc([N+](=O)[O-])c2)CCc2ccccc21	-126.0	19.3	29.4	39.6	60.9*	1.9	2.5	80.7*	92.5*	60.2*	23.9
CCc1ccc2c(c1)NC(=O)C2(C)Cc1ccc(C(F)(F)F)o1 (configuration not stated)	-3.8	·	·	·	·	-7.6	·	·	·	·	·
O=C(Nc1ccc(O)cc1)c1ccc(NC(=O)c2cccs2)cc1	18.5	-19.7	-12.9	-2.6	-14.5	-0.7	·	·	·	·	·
c1ccc(-c2ccc(-c3cn4c(n3)CCC4)cc2)cc1	-444.5	86.8*	72.8*	-17.9	68.6*	16.1	79.6*	80.1*	94.7*	66.1*	59.9*

Compound activity deposited in PubChem BioAssay by several laboratories.
